Structures are written as SMILES. Where “and” joins values, the source holds several entries; their conditions need not be identical. Identical values can stand only once. This is part of a sample that, as a whole, favours compounds with a hit. Of some 83,000 tested, about 20% had one in any assay.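 Assay: single dose, 48 h. Readout: percent growth (0 = no net growth; negative = cell death). Active: <10.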 Calls of active or inactive are those of the source.

The assay deals with MDA-MB-468 breast. The assay is described as follows: NCI-60 one-dose screen, 48 h (100 = growth as untreated, 0 = no growth, -100 = all killed). The settings on record: 10 µM unless noted.
`O=C(Nc1ccc(-n2ccc3c(NC(=O)c4ccccc4)nccc32)cc1)Nc1cccc(C(F)(F)F)c1`: the growth is 15.5% (inactive). For `CC1Cc2c(N(C)C)ncnc2N(C)c2ccc(O)cc21` (stereo not given), the growth was 79.4% (inactive).

As to `COC(=O)C(Cc1cn(C(C)=O)c2ccccc12)P(=O)(OC)OC` (stereo not given), the growth was 101% (inactive). For the compound `O=C1OCC2=C1C(c1ccccc1)c1cc3c(cc1N2CCO)CCC3` (stereo not given), the growth is 15% (inactive). Take `COc1ccccc1NCc1cccn1Cc1ccc(F)cc1`: the growth is 82.6% (inactive). Take `O=C1Nc2ccccc2/C1=C/c1cccn1CCCCCCn1c2ccccc2c(=O)c2ccccc21`: the growth was 8.47% (active). Take `COc1cc(-c2c3c(cn2CCN2CCCCC2)-c2oncc2CC3)cc(OC)c1OC`: the growth is 94.6% (inactive). Consider `C=CCn1c(SCC(=O)Nc2ccc(OC)cc2)nnc1-c1ccc(Cl)cc1`, for which the growth is 81% (inactive). Turning to `CCOC(=O)C1=C(C)NC(SCc2nnc(-c3ccc(Cl)cc3)o2)=NC1c1ccc(Cl)cc1` (stereo not given), the growth is 48.9% (inactive). Consider `Cc1ccc(C)n1-c1ccccc1-n1c(C)ccc1C`, for which the growth was 104% (inactive). For the compound `CCCNCC(=O)Nc1ccc(C(=O)OC(C)(C)CC)cc1`, the growth was 102% (inactive). The value for `OCCNCCNC(Cc1ccc(Cl)cc1)c1ccccc1` (stereo not given) was 86.4% (inactive); that for `COc1ccc(C2=CC(c3ccc(OC)cc3Br)N3C=CSC3=N2)cc1` (stereo not given) was 17.4% (inactive); that for `CSc1nnc(-c2cc3c([nH]c4ccccc43)c(-c3cccc(O)c3)n2)n1-c1ccc(C)cc1` was 20.4% (inactive). The value for `CN1CCN(C2CCN(C(=O)Nc3cc(Oc4ccc(NC(=O)C5(C(=O)Nc6ccc(F)cc6)CC5)c(F)c4)ccn3)CC2)CC1` was -70.7% (active) and 96.6% (inactive); that for `CCS(=O)(=O)N1CCN(c2ccc(Nc3ncc(C(N)=O)c(NC4CC4)n3)cc2)CC1` was 42.2% (inactive).

`Ic1ccccc1-c1ccccc1`: the growth was 103% (inactive). The value for `C[C@@H]1CC[C@@H]2[C@@H]1[C@H](OC(=O)c1ccc3ccccc3c1)[C@]1(C3CCCCC3)C[C@@H](OC(=O)CO)[C@@]2(C)O1` was 63.6% (inactive); that for `O=C(Nc1ccc(Cl)c(C(F)(F)F)c1)Nc1ccc(-c2cccnc2)cc1N1CCC(CO)CC1` was 12.6% (inactive). To `COc1ccc(-c2ccnc3c(C#N)c(Nc4ccccc4)nn23)cc1OC` belongs 79.4% (inactive); to `O=C(NC1CC(F)C1)c1cc2cccnc2n1-c1ccc(Cl)c(Cl)c1` (stereo not given), 101% (inactive). On to `CCOC(=O)c1ccc(NC(=O)Nc2ncc(Cl)cc2Cl)cc1`, for which the growth is 95.1% (inactive). To `O=S(=O)(NCCNc1nccc(-c2c(-c3ccc(O)cc3)nc3sccn23)n1)c1cccc2ccccc12` belongs 94.6% (inactive); to `Cc1ccc2ccccc2c1C[n+]1ccccc1`, 50.5% (inactive); to `CC(C)CCC[C@@H](C)[C@H]1CCC2C3=CCC4C(=O)C=CC(=O)C4C3CC[C@@]21C` (stereo not given in full), 2.69% (active). The value for `O=C(/C=C1\C(=O)N(Cc2ccccc2)c2ccccc21)c1ccc(OCCN2CCCCC2)cc1` was 19.6% (inactive). For `COc1ccc(-c2c(-c3ccc(OC)c(O)c3)cnc3ncnn23)cc1`, the growth is 109% (inactive).

`NCCN1CCN(c2nc(-c3ccccc3)nc3nc(-c4ccccc4)oc23)CC1`: the growth was -33.6% (active). In the case of `C=C1SC(=Nc2c(C)cccc2C)N(c2nc(Cl)nc(Cl)n2)C12CCCCC2`, the growth is 101% (inactive). For the compound `Cn1cc(-c2csc(-c3c[nH]c4ccc(F)cc34)n2)c2cccnc21`, the growth is -22.7% (active). To `Cc1cc(NC(=O)c2ccc(C)c(Nc3nccc(-c4cccnc4)n3)c2)cc(-n2cnc(C)c2)c1` belongs -18.1% (active); to `C[C@@H](Oc1ccc(C(=O)NS(=O)(=O)C(C)(C)C)cc1C(F)(F)F)c1ccc(Oc2ccccc2)cn1`, -13.5% (active).

In the case of `CC/C(=C(\CC)c1ccc(OCC[N+](C)(C)C)cc1)c1ccc(OC)cc1`, the growth was 2.58% (active). For the compound `C#CCOc1cccc(-c2nc(N)nc(Nc3ccccc3SSc3ccccc3Nc3nc(N)nc(-c4cccc(OCC#C)c4)n3)n2)c1`, the growth was 73% (inactive). As for `CCCCCCCCCCCC[S+](C)CC(=O)[O-]` (stereo not given), the growth is -53.1% (active). Regarding `COc1cc(OC)cc(C2C(C#N)=C(N)Oc3c2ccc2ccc(O)cc32)c1` (stereo not given), the growth was -16.6% (active).

With `CCNC(=O)Oc1ccc(/C(=C(/C)Cc2ccc(OC)cc2)c2ccc(OCCN(CC)CC)cc2)cc1`, the growth was 46.6% (inactive). As to `O=C(C[n+]1ccn(CC(OCc2ccc(Cl)cc2Cl)c2ccc(Cl)cc2Cl)c1)c1ccc(F)cc1` (stereo not given), the growth was -77.2% (active).

For `CN(C)c1ccc(/C=C/C=N/NC(=O)c2cc(O)c(O)c(O)c2)cc1`, the growth is 89.1% (inactive). As to `O=C1C=CC2(O)OC(c3ccccc3)CC(=O)C2=C1O` (stereo not given), the growth was 70.7% (inactive).

Values taken from PubChem BioAssay (NCI).
